Results on 66 compounds are retold here after ChEMBL document CHEMBL4513216, “Probing the Open Global Health Chemical Diversity Library for Multistage-Active Starting Points for Next-Generation Antimalarials” (ACS Infect Dis, 2020).

The whole screen tested about 69,000 compounds, of which about 8,600 (12%) showed an effect of 50% or more. What follows is part of a selection rich in strong results, with near analogues and random picks from the rest.

This assay relates to Plasmodium berghei. Put plainly: Screen against P. berghei liver stage (PbLuc), transformed with Luciferase, at 10uM. In kind it is functional, HepG2. The following applies: tested at 10 uM.
With `COCCNC(=O)Nc1ccc(-n2cncn2)c(C(F)(F)F)c1`, the INHIBITION is on record as 21.8%.

Consider `O=C(Cc1ccccn1)N1CCC2(CC1)[C@H](O)C[C@@H]2O`, for which the INHIBITION is listed as 39%.

Take `C[C@@H]1CN(C(=O)c2ccsc2)C[C@]12CCN(c1ccsc1)C2=O`: the INHIBITION was determined as 35.3%.

On to `COCCNC(=O)c1cc(S(=O)(=O)N2CCCCCC2)cs1`, for which the INHIBITION was 45.6%.

Regarding `CCN(CCn1c(=O)oc2ccccc21)CC1CCOCC1`, the INHIBITION was determined as 64.9%.

Consider `NCCc1nc(N[C@@H](CO)c2ccccc2)c2ccccc2n1`, for which the INHIBITION is given as 31.9%.

Regarding `Cc1c[nH]nc1C1CCN(C(=O)C2CCC2)CC1`, the INHIBITION came to -14.2%.

As to `Cc1csc([C@H]2C[C@@H]3CCN(Cc4cnn(C)c4)C[C@H]3O2)n1`, the INHIBITION is -63.5%.

On to `Cc1ccc2c(c1)c(CNC(=O)C1CCCN(CC(N)=O)C1)nn2C` (stereo unspecified), for which the INHIBITION is 10.5%.

As to `CCS(=O)(=O)N1CCC2(CC(=O)N(c3ccccc3C)C2)C1` (stereo unspecified), the INHIBITION amounted to -25.8%.

With `CCCN1CCC(c2nc3ccc(-c4ccccc4)cn3n2)CC1`, the INHIBITION was 54.8%.

As to `CC(=O)N1CCC(c2nc3ccc(C)cn3n2)CC1`, the INHIBITION was 1.7%.

With `CC(C)(C)NC(=O)c1nn(C2CCS(=O)(=O)C2)c2c1CCCC2` (stereo unspecified), the INHIBITION stood at 28.4%.

With `CC(C)COC1CC2(CCN(Cc3nccn3C)CC2)C1`, the INHIBITION is listed as 31.6%.

As for `CCOc1ccc(C(=O)CCC(=O)N(C)Cc2cnccn2)cc1C`, the INHIBITION was 40.6%.

As to `COCCC1CCN([C@@H]2c3ccccc3C3(CCNCC3)[C@H]2O)CC1`, the INHIBITION came out at 11.6%.

Take `COCCNC(=O)c1sc(Nc2ccc(Cl)cn2)nc1C`: the INHIBITION came to 67.9%.

Regarding `c1cnn(CC2CN(Cc3nc(C4CC4)no3)CCO2)c1` (stereo unspecified), the INHIBITION is listed as -12.2%.

Regarding `Cc1c(C2CC(=O)Nc3c2cnn3C(C)(C)C)cnn1C` (stereo unspecified), the INHIBITION is given as -56.7%.

Consider `Cc1nc(C)n(CC2CCCN2CC(=O)Nc2c(C)n[nH]c2C)n1` (stereo unspecified), for which the INHIBITION is recorded as 29.305%.

As for `CC(C)N1CCOCC2(CN(Cc3cccs3)CCO2)C1` (stereo unspecified), the INHIBITION is listed as 41.2%.

Take `O=C(NC1CCCC1)c1nc(COc2ccc3c(c2)OCO3)no1`: the INHIBITION was found to be 62.9%.

With `CC(C)=CCN1CCN(Cc2nccn2C)C(C)C1` (stereo unspecified), the INHIBITION is on record as 35.77%.

Consider `O=C(Nc1c(N2CCCC2)cccc1N1CCCC1)c1cnsn1`, for which the INHIBITION is 42.4%.

As for `Cc1cc(-c2cnc(N3CCCCCC3)nc2-c2cccnc2C)on1`, the INHIBITION was 59.3%.

In the case of `NC(=O)c1nc(COc2ccc3c(c2)OCO3)no1`, the INHIBITION was -83.7%.

Consider `CN(Cc1ncnn1C)C(=O)Nc1ccc(OC(F)F)cc1`, for which the INHIBITION is listed as 21.2%.

With `CCC1(C)Cc2ccccc2-c2nc(NCCCO)nc(O)c21` (stereo unspecified), the INHIBITION was 28.4%.

Take `NC(=O)C(CNC(=O)Cc1ccc(F)cc1)Cc1ccc(F)cc1` (stereo unspecified): the INHIBITION turned out to be 29.2%.

Consider `O=C(C1CCCC1)N1CC2(CCN(C3COC3)CC2)Cc2ccccc21`, for which the INHIBITION worked out at 53.2%.

As for `Cn1cc(C(=O)NC[C@H]2OC[C@@H]3CCN(C4CCOCC4)C[C@@H]32)cn1`, the INHIBITION worked out at 45.8%.

Take `CC(C)C1CN(S(C)(=O)=O)CCCN1Cc1ccc(F)cc1` (stereo unspecified): the INHIBITION stood at 24.3%.

Regarding `Cc1cc(C(F)(F)F)nc(C2(C)CCCN2CC(N)=O)n1` (stereo unspecified), the INHIBITION is on record as 14.385%.

Turning to `CN(C)CCn1c2c(ccc1=O)CC(NCc1cccnc1)CC2` (stereo unspecified), the INHIBITION came out at 34.9%.

With `Cc1nnc(N2CCCC3(CN(c4ccccn4)CCO3)C2)o1` (stereo unspecified), the INHIBITION is on record as -34%.

On to `CC(C)C(C(=O)N1CCC(Nc2cccnn2)CC1)n1cncn1` (stereo unspecified), for which the INHIBITION is 57.2%.

Take `O=c1c2c[nH]c(N3CCOCC3)nc-2cn1Cc1cccc(F)c1`: the INHIBITION was 33.4%.

With `CC1CCCN(Cc2ccc(OCc3nccn3C)cc2)C1` (stereo unspecified), the INHIBITION was 33.3%.

For the compound `COc1cc(C(=O)N2CCCC(n3cncn3)C2)ccc1C` (stereo unspecified), the INHIBITION was -16%.

As for `CN(C)[C@H]1CCN(c2nc(C(C)(C)C)nc3c2cnn3C)C1`, the INHIBITION amounted to 9.35%.

Consider `c1ccc(N2CCC(OCC3CCCCO3)CC2)nc1` (stereo unspecified), for which the INHIBITION turned out to be 62.9%.

As for `NC(=O)C1CCN(C(=O)NC(Cc2ccccc2)C(F)(F)F)CC1` (stereo unspecified), the INHIBITION is on record as -82.2%.

`Cn1ccc(C(=O)NCc2cccc(CN3CCCC3)c2)cc1=O`: the INHIBITION was 48.8%.

`Cc1ncc(CN(C)CCO)c2cc(C(=O)c3ccc(Br)cc3)oc12`: the INHIBITION turned out to be 36.8%.

With `CC(C)N(C)Cc1n[nH]c2c1CCN(C(=O)c1ccc[nH]1)C2`, the INHIBITION is given as 2.79%.

As for `O=C(CCO)N1CC2(CCN(c3ccccc3)C2)C1`, the INHIBITION worked out at 61.9%.

In the case of `Cc1ccc(CN2C(=O)CCC2C(=O)Nc2cnn(C)c2)o1` (stereo unspecified), the INHIBITION stood at 36.7%.

For the compound `O=C1[C@H]2CN(c3ncccn3)C[C@H]2CN1CC1CC1`, the INHIBITION amounted to 64.2%.

For the compound `Cc1ncsc1C(=O)NCCSCc1cccs1`, the INHIBITION amounted to 63.4%.

Regarding `Cc1cc2c(=O)n3c(nc2s1)CCN(Cc1cncn1C)CC3`, the INHIBITION is recorded as 5.11%.

In the case of `CN(Cc1cc(Br)cn1C)C(=O)c1ccsc1`, the INHIBITION was found to be -82.2%.

Turning to `Cc1c(C(=O)NC(C)CC(=O)c2cccs2)cnn1C` (stereo unspecified), the INHIBITION amounted to 40.6%.

As to `CCN(C)c1ccc(CNC(=O)c2cc(C(N)=O)cs2)cc1F`, the INHIBITION was determined as -59.2%.

For `CC(O)CNC(=O)NCc1ccc(N2CCNC(=O)C2)cc1` (stereo unspecified), the INHIBITION is listed as 39.5%.

Turning to `COCC1CN(Cc2cccc(C#N)c2)Cc2nccn2C1` (stereo unspecified), the INHIBITION stood at 25.1%.

Consider `N#Cc1ccc(CN2CCOCC2)cc1`, for which the INHIBITION was determined as 40.6%.

Regarding `O=S(=O)(NCCCn1cncn1)c1ccc2c(c1)CCC2`, the INHIBITION came out at -58.1%.

For the compound `Cc1ncc(CN2CCc3c(nc4cc(C5CC5)nn4c3O)C2)n1C`, the INHIBITION is recorded as 47.1%.

For the compound `COc1ccc(C2CCCN2C(=O)c2ccnc(NC3CC3)c2)cc1` (stereo unspecified), the INHIBITION was -59.3%.

Take `Cc1noc(NC(=O)c2ccc(Br)s2)n1`: the INHIBITION was determined as 85.9%.

As to `CC[C@H]1N(C)CCC[C@]12CCC(=O)N2Cc1ccncc1`, the INHIBITION is reported as 43.2%.

As to `CCOc1ccnc(N2CCN(C(=O)c3cccnc3)CC2)n1`, the INHIBITION is given as 15.5%.

Regarding `CCCS(=O)(=O)N1CCOC2(COCCN(C(C)=O)C2)C1` (stereo unspecified), the INHIBITION is listed as 60%.

Turning to `Cc1csc(CCNC(=O)N2CCC(NC(=O)OC(C)(C)C)CC2)n1`, the INHIBITION was 13.3%.

Consider `COc1ccc(Oc2ncccc2NC(=O)N2CCOCC2C)cc1` (stereo unspecified), for which the INHIBITION was determined as 28.7%.

Regarding `CC(C)c1noc(CCCC(=O)NC(C)c2ccccn2)n1` (stereo unspecified), the INHIBITION was -30.6%.
